SMN2 splice enh – qHTS Assay for Enhancers of SMN2 Splice Variant Expression. 2.8% of 210,000 active. AID 1458, 2008. Potency, µM (titrated, usually from 46.1 µM), usual class: activators. HEK293 SMN2-luciferase splicing reporter, luminescence, 30-36 h; note: nearly all actives have a fitted effect of over 55% in size
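qHTS luciferase splicing reporter: luminescence rises when SMN2 exon 7 is included in transfected HEK293 cells. Compound exposure lasted 30-36 h at 37C, with 4.5 mM final sodium butyrate as control, followed by a ONE-Glo read.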
Rab9 prom act – qHTS Assay for Rab9 Promoter Activators. Huh7 Rab9 promoter-luciferase reporter, luminescence, 24 h. Potency, µM (highest dose often 9.22 µM), usual class: activators. 2.8% of 320,000 active; note: nearly all actives have a fitted effect of over 60% in size
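Luciferase signal after 10 min detection reagent at ambient indicates Rab9 promoter upregulation; stably transfected Huh7 cells were treated 24 h with compound in DMSO at 37 °C, 5% CO2.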
ELG1 genotox – qHTS screen for small molecules that induce genotoxicity in human embryonic kidney (HEK293T) cells expressing luciferase-tagged ELG1 | HEK293T ELG1-luciferase reporter, luminescence, 16 h | Potency, µM (top dose mostly 46 µM), actives largely listed as activators | 1.3% of 330,000 active | AID 504466, 2011; note: nearly all actives have a fitted effect of over 60% in size
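After overnight (16 hr) compound treatment at 37 °C, ELG1-luciferase HEK293T cells were lysed with ONE-Glo; luminescence quantified 30 min later at room temperature.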
NPC1 promoter act – qHTS Assay for NPC1 Promoter Activators | Huh7 NPC1 promoter luciferase reporter, 24 h | Potency, µM (series often up to 9.22 µM), usual class: activators | 2.4% of 320,000 active; note: nearly all actives have a fitted effect of over 60% in size
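Luciferase expression driven by the NPC1 promoter was measured in stably transfected Huh7 cells after a 24 h compound incubation, using a luciferase reagent and a luminescence read.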
FLuc modulator – qHTS profiling assay for firefly luciferase inhibitor/activator using purifed enzyme and Km concentrations of substrates (counterscreen for miR-21 project). Luciferin 4-monooxygenase (Photinus pyralis), P08659. purified FLuc, Km substrates, luminescence inhibition. Potency, µM (highest dose often 57.5 µM), usual class: inhibitors. 6.9% of 360,000 active; note: nearly all actives have a fitted effect of over 55% in size
Target sequence (P08659 whole entry, looked up): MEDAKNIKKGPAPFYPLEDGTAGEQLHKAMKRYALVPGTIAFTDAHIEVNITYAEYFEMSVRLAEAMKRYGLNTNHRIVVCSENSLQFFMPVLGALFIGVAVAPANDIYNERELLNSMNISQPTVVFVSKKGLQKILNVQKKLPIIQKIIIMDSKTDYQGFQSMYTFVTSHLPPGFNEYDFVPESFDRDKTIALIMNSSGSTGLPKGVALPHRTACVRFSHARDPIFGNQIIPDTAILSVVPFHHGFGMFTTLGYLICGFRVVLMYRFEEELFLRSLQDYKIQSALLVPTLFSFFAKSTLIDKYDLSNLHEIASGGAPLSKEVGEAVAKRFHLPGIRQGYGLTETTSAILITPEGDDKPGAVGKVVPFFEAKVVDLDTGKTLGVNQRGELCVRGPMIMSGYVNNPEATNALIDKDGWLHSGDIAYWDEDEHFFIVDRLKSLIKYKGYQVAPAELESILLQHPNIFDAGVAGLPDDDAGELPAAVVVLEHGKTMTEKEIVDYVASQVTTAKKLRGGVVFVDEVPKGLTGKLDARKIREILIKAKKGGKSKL
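Purified P. pyralis luciferase, 10 nM final, with Km-level 10 uM D-luciferin and 10 uM ATP in 50 mM Tris acetate pH 7.5, 10 mM Mg acetate, 0.01% Tween-20, 0.05% BSA; 6-point qHTS titration about 60 µM downward; luminescence read.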
ELG1 DNA repair – qHTS screen for small molecules that inhibit ELG1-dependent DNA repair in human embryonic kidney (HEK293T) cells expressing luciferase-tagged ELG1 | 2.3% of 330,000 active | HEK293T ELG1-luciferase reporter, luminescence, 16 h; DNA damage induced by 5-fluorouridine | AID 504467, 2011 | Potency, µM (highest dose often 46.1 µM), actives largely listed as inhibitors; note: nearly all actives have a fitted effect of over 55% in size
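In this reporter screen, reduction of luminescence relative to DMSO vehicle indicated activity. Compounds and 5-fluorouridine were added together to 2,000 cells per well, incubated for 16 hr at 37 °C, then developed with ONE-Glo.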
Numbers stand for hits; i = inactive; ? = inconclusive; nt = not tested or not shown. Hits are enriched below; roughly 9.2% of the tested compounds scored in any of these assays. Calls come from the whole dose curve; as a rule, active = well fitted curve in the direction sought with a large enough effect; inconclusive = small, poorly fitted or top-dose-only effect, or another doubt; inactive = no such curve, though single readings can be large; an effect the other way counts as inactive or inconclusive.

SMILES	SMN2 splice enh	Rab9 prom act	ELG1 genotox	NPC1 promoter act	FLuc modulator	ELG1 DNA repair
Cc1nn(-c2nc3ccccc3s2)c(N)c1-c1ccc(Cl)cc1	11µM	?	?	?	3µM	?
Cc1cc(C)c(NC(=O)c2ccoc2C)c(C)c1	i	i	i	i	i	i
CC(=O)Oc1ccc(C)cc1-n1nc2ccccc2n1	?	4.47µM	?	2.82µM	21.3µM	?
O=C(c1ccc(CSc2nc3ccncc3[nH]2)cc1)N1CCCCCC1	nt	?	?	?	15µM	?
Cc1cccc(-n2c(=O)c3c(c4cc(C)ccc4n3C)n(CC(=O)NCCC3=CCCCC3)c2=O)c1	nt	nt	nt	nt	i	nt
COc1ccccc1NC(=O)C1CCCN(S(=O)(=O)c2ccc3c(c2)CC(C)N3C(C)=O)C1 (stereo not given)	nt	i	i	i	i	i
O=C1CCCc2nc(N3CCCCC3)sc21	?	i	21µM	i	?	?
Cc1ccc(NC(=O)CN2C(=O)CSc3ccc(S(=O)(=O)N(C)C)cc32)c(C)c1	nt	nt	nt	nt	i	nt
COc1ccc(Cl)cc1NC(=O)Cn1cnc2c1c(=O)n(C)c(=O)n2C	nt	nt	nt	nt	i	nt
Cc1ccc(S(=O)(=O)c2cn(CC(=O)Nc3ccc(F)cc3)c3cc4c(cc3c2=O)OCO4)cc1	i	nt	nt	nt	i	nt
CCOC(=O)C(=Cc1c[nH]c2ccc(S(=O)(=O)N(C)C)cc12)C(=O)OCC	nt	i	i	i	?	i
Oc1c(CN2CCc3ccccc3C2)cc(Cl)c2cccnc12	i	i	i	i	i	?
CCOC(=O)Cc1csc(NC(=O)c2ccc(F)cc2)n1	nt	i	i	i	?	?
Cc1c(Cl)cccc1-n1nc(C)c2c(C)cc(=O)n(CC(=O)N3CCCc4ccccc43)c21	nt	nt	nt	nt	i	nt
CCCSc1nnc2c(n1)OC(CC)N(C(C)=O)c1ccccc1-2 (stereo not given)	i	nt	nt	nt	i	nt
Cc1cc(-c2ccccc2)cc(-c2ccccc2)[n+]1C	i	i	i	i	i	11.6µM
C/C(=C\c1ccccc1)C(=O)Nc1ccc(Cl)cn1	nt	0.79µM	9.2µM	1.8µM	?	?
Cc1cccc(N/C=C/C(=O)c2ccc(Cl)cc2)c1	nt	0.35µM	?	0.56µM	0.67µM	?
Cc1cc(C)n(-c2nc(-c3ccccc3)cs2)n1	i	?	18.4µM	i	9.53µM	?
O=C(Nc1nc(-c2ccc(Cl)s2)cs1)c1ccccc1	i	i	i	i	26.9µM	i
CCCc1ccc(OCc2ccc(C(=O)N3CCN(c4ccccn4)CC3)o2)c(OC)c1	?	?	i	?	?	16µM
Brc1ccc(-c2ncc(-c3ccccc3)cn2)cc1	7.9µM	0.71µM	0.82µM	0.5µM	0.43µM	?
CCOC(=O)c1cccc(NC(=O)c2ccc(N(C)C)cc2)c1	?	0.28µM	i	0.4µM	1.7µM	?
O=C(CCN1C(=O)/C(=C\C=C\c2ccccc2)SC1=S)Nc1ccc(C(=O)O)cc1	nt	i	?	?	0.953µM	?
O=C(COC(=O)c1ccccc1)NCCC1=CCCCC1	i	i	i	i	15µM	i
SMILES	SMN2 splice enh	Rab9 prom act	ELG1 genotox	NPC1 promoter act	FLuc modulator	ELG1 DNA repair
CC1CCc2sc(C(=O)NNC(=O)c3ccncc3)cc2C1 (stereo not given)	nt	i	i	i	?	?
c1ccc(OCCCn2nnc(-c3cccnc3)n2)cc1	i	i	i	i	i	i
Cc1nn(-c2ccccc2)c(C)c1/C=N/NC(=O)CSc1nnc(SCc2ccc(Cl)cc2)s1	i	i	i	i	9.53µM	?
COc1ccc(/C=N/Nc2nc(Nc3ccccc3)nc(N3CCCC3)n2)cc1[N+](=O)[O-]	i	i	?	i	i	?
Cc1ccc(OCc2cc(C(=O)NC(C)Cc3cnccn3)no2)cc1C (stereo not given)	nt	i	i	i	i	i
CSc1ccc(-c2nc3cccc(C)n3c2Nc2ccc3c(c2)OCO3)cc1	i	nt	nt	nt	i	nt
COc1ccccc1N1CCN(C(=O)Cn2cnc3sc(C)c(S(=O)(=O)N4CCC(C)CC4)c3c2=O)CC1	i	nt	nt	nt	i	nt
CCOc1ccc(-c2csc(NC(=O)c3ccco3)n2)cc1	nt	?	?	i	12µM	?
COc1ccc(-c2cc3nc4c(c(=O)n3[nH]2)CCC4)cc1	10µM	2.8µM	?	?	4.3µM	?
Cc1ccc2ncc(C(=O)N3CCN(c4ccccc4F)CC3)c(=O)n2c1	i	nt	nt	nt	i	nt
NC(=O)c1c(NC(=O)CSc2nnc(Cc3ccccc3)n2Cc2ccco2)sc2c1CCC2	i	i	i	i	i	23µM
O=C(O)c1ccc(N/N=C/c2cccc(C(F)(F)F)c2)cc1	nt	0.631µM	?	0.562µM	3.38µM	?
COc1ccc(/C(=N/Nc2ncnc3ccccc23)C(=O)O)cc1	nt	i	?	i	?	?
Cc1c(/C=N\NC(=O)c2ccc(F)cc2)cnn1C	i	i	i	i	i	?
O=C(NCCC1=CCCCC1)c1ccc([N+](=O)[O-])cc1	2.8µM	0.63µM	?	1.1µM	5.4µM	?
CN(c1ccc(C(=O)Nc2cccc(O)c2)cc1)S(=O)(=O)c1ccccc1	nt	i	i	i	i	?
Cc1ccc(-c2nn(-c3ccc(F)cc3)cc2C(=O)NCC2CCCO2)cc1 (stereo not given)	nt	i	i	i	11µM	i
CCn1c(SCC(=O)Nc2ccc3c(c2)OCCO3)nnc1-c1cccs1	i	i	i	i	11µM	i
CCOc1c(C)cnc2c1c(=O)n(CC(=O)NCC1CCCO1)c(=O)n2C (stereo not given)	nt	i	i	i	i	i
COc1ccc(N2C(=O)NC(NS(=O)(=O)c3ccc(NC(C)=O)cc3)(C(F)(F)F)C2=O)cc1 (stereo not given)	i	i	i	i	i	i
O=C(NCCCCNC(=O)c1cccnc1Cl)c1cccnc1Cl	nt	i	i	i	i	i
COc1cccc(N(CC(=O)NC2CCCCC2)C(=O)CCC(=O)Nc2nc(C)cs2)c1	nt	i	i	i	i	i
NC(=O)c1c(NC(=O)c2ccco2)sc2c1CCC2	13µM	2µM	11µM	3.5µM	9.5µM	?
Cc1ccc(S(=O)(=O)Nc2nc(C)c(C(=O)N/N=C/c3ccccc3)s2)cc1	i	i	i	i	6µM	i
CCc1ccc(NCc2cc3cc4c(cc3n(CC(=O)Nc3ccc(Cl)cc3)c2=O)OCO4)cc1	nt	nt	nt	nt	i	nt
Cc1ccc(N2C(=O)c3ccc(N)cc3C2=O)cc1C	i	3.98µM	?	2.51µM	10.7µM	?

From PubChem
